# Several values for one entry are separate records, joined by “and”; a condition that tells them apart may be missing. Equal values may be shown once. This is part of a sample that, as a whole, favours compounds with a hit. Of some 83,000 tested, about 20% had one in any assay.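 Method: cells in 96-well plates; compound added at one concentration; 48 h incubation; percent growth measured; values under 10 scored active.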 Activity calls are given as the source filed them.
# Key:
# Assay in all cases: NCI-60 one-dose screen, 48 h (100 = growth as untreated, 0 = no growth, -100 = all killed)
# HCT-15 colon = conditions: 10 µM
# HT29 colon = conditions: 10 µM
# SNB-75 CNS = conditions: 10 µM
# SNB-19 CNS = conditions: 10 µM
# U251 CNS = conditions: 10 µM
# PC-3 prostate = conditions: 10 µM
# SK-MEL-5 melanoma = conditions: 10 µM
# UACC-62 melanoma = conditions: 10 µM unless noted
# SK-MEL-28 melanoma = conditions: 10 µM
# SK-MEL-2 melanoma = conditions: 10 µM
# EKVX NSCLC = conditions: 10 µM
# SN12C renal = conditions: 10 µM
# TK-10 renal = conditions: 10 µM unless noted
# ACHN renal = conditions: 10 µM
# CAKI-1 renal = conditions: 10 µM
# A498 renal = conditions: 10 µM
# HL-60(TB) leukemia = conditions: 10 µM
# CCRF-CEM leukemia = conditions: 10 µM
# LOX IMVI melanoma = conditions: 10 µM
# UO-31 renal = conditions: 10 µM
Structure (SMILES),growth (HCT-15 colon),growth (HT29 colon),growth (SNB-75 CNS),growth (SNB-19 CNS),growth (U251 CNS),growth (PC-3 prostate),growth (SK-MEL-5 melanoma),growth (UACC-62 melanoma),growth (SK-MEL-28 melanoma),growth (SK-MEL-2 melanoma),growth (EKVX NSCLC),growth (SN12C renal),growth (TK-10 renal),growth (ACHN renal),growth (CAKI-1 renal),growth (A498 renal),growth (HL-60(TB) leukemia),growth (CCRF-CEM leukemia),growth (LOX IMVI melanoma),growth (UO-31 renal)
Oc1c(I)cc(I)cc1I,108% (inactive),107% (inactive),87.9% (inactive),96.3% (inactive),106% (inactive),93.1% (inactive),98.1% (inactive),102% (inactive),101% (inactive),101% (inactive),108% (inactive),97.2% (inactive),103% (inactive),103% (inactive),109% (inactive),97.9% (inactive),105% (inactive),94.5% (inactive),–,–
C=NCC#N,94.2% (inactive) and 107% (inactive),83.6% (inactive) and 103% (inactive),91.4% (inactive) and 88.2% (inactive),102% (inactive) and 108% (inactive),102% (inactive) and 107% (inactive),96.3% (inactive) and 122% (inactive),–,107% (inactive) and 104% (inactive),123% (inactive) and 108% (inactive),96.9% (inactive) and 82.2% (inactive),115% (inactive),99.9% (inactive) and 99.6% (inactive),100% (inactive) and 90% (inactive),96.7% (inactive) and 105% (inactive),98.1% (inactive) and 115% (inactive),110% (inactive),99.1% (inactive) and 112% (inactive),118% (inactive),102% (inactive) and 111% (inactive),87.1% (inactive) and 91.8% (inactive)
CC/C(=C/c1ccc(OC)cc1OC)[N+](=O)[O-],-35.9% (active),-1.29% (active),44.9% (inactive),41.6% (inactive),43.5% (inactive),50% (inactive),–,-36.2% (active),2.66% (active),34.4% (inactive),79.9% (inactive),15.9% (inactive),11.1% (inactive),-43.1% (active),49.2% (inactive),76.8% (inactive),15.7% (inactive),–,-85.1% (active),28.1% (inactive)
[Cl][Hg][c]1ccc(Cl)s1,-59.5% (active),25.2% (inactive),58.1% (inactive),75.5% (inactive),14.9% (inactive),64.1% (inactive),–,51.3% (inactive),-85.4% (active),64.3% (inactive),-18.7% (active),34.1% (inactive),30.9% (inactive),-80.9% (active),-53% (active),104% (inactive),-17.2% (active),-11% (active),-70.9% (active),-64.3% (active)
COc1ccc(/C=C\[N+](=O)[O-])cc1OC,53.9% (inactive) and 17.4% (inactive),41.3% (inactive) and 24.7% (inactive),65.2% (inactive),82.5% (inactive) and 63.1% (inactive),56.2% (inactive) and 48.6% (inactive),68.9% (inactive) and 77.1% (inactive),–,74.1% (inactive) and 50% (inactive),50.4% (inactive),92% (inactive) and 92.7% (inactive),103% (inactive) and 76.3% (inactive),81.4% (inactive),85.9% (inactive) and 76.5% (inactive),64.4% (inactive) and 79.1% (inactive),63.1% (inactive) and 58.6% (inactive),92.9% (inactive) and 77.8% (inactive),44.3% (inactive) and 2.41% (active),70.2% (inactive) and 27.2% (inactive),2.99% (active) and -69.2% (active),33.1% (inactive) and 75.1% (inactive)
O=[N+]([O-])/C=C/c1ccc(Cl)cc1[N+](=O)[O-],-37.1% (active),-91.6% (active),55.4% (inactive),71.8% (inactive),-39.8% (active),46.4% (inactive),–,73.7% (inactive),85% (inactive),102% (inactive),81.8% (inactive),63.2% (inactive),75.3% (inactive),30.3% (inactive),47.7% (inactive),106% (inactive),33.9% (inactive),8.23% (active),-94.1% (active),-45.7% (active)
O=[N+]([O-])c1ccc(Br)c([N+](=O)[O-])c1,36.6% (inactive),75.4% (inactive),–,101% (inactive),99.1% (inactive),91.8% (inactive),95.8% (inactive),103% (inactive),101% (inactive),96.8% (inactive),115% (inactive),90.1% (inactive),102% (inactive),52.6% (inactive),-93.5% (active),98.3% (inactive),43% (inactive),46.4% (inactive),13.3% (inactive),-18.2% (active)
COc1ccc(/C=C(\C)[N+](=O)[O-])cc1OC,0.0541% (active),-67% (active),56.5% (inactive),99.8% (inactive),–,51% (inactive),54.6% (inactive),32.7% (inactive),-67.2% (active),21.4% (inactive),–,39.9% (inactive),-69.2% (active),-59.9% (active),-84.4% (active),111% (inactive),-38.4% (active),-16.4% (active),-58.7% (active),-83% (active)
O=C(CBr)Nc1ccc(Cl)cc1,17.6% (inactive),4.44% (active),102% (inactive),88.8% (inactive),86.8% (inactive),93.3% (inactive),–,71.6% (inactive),102% (inactive),103% (inactive),–,85.5% (inactive),111% (inactive),64% (inactive),22% (inactive),104% (inactive),–,-28.3% (active),-57.4% (active),90.1% (inactive)
Cc1cc(C(C)(C)c2ccc(O)c(C)c2)ccc1O,93.9% (inactive),–,73.7% (inactive),100% (inactive),86.6% (inactive),123% (inactive),88% (inactive),79.3% (inactive),100% (inactive),–,85.2% (inactive),89.9% (inactive),98.9% (inactive),88.7% (inactive),84.7% (inactive),102% (inactive),71.4% (inactive),127% (inactive),85.3% (inactive),79% (inactive)
COC(=O)C1C(O)C(C)C(O)C(C)/C=C\C=C(C)C(=O)Nc2c(C)c(OC(C)=O)c3c(c2O)C(=O)C(C)=C2OCOC(=C23)C(C)=CC(C)(O)C(O)C(C)C1O (stereo not drawn),43.8% (inactive),90.3% (inactive),32.4% (inactive),99.1% (inactive),45.9% (inactive),48.8% (inactive),–,97.4% (inactive),–,96.2% (inactive),110% (inactive),94.9% (inactive),107% (inactive),85.7% (inactive),95.5% (inactive),102% (inactive),72.3% (inactive),96.1% (inactive),78.7% (inactive),103% (inactive)
CCCCCCCC[N+]12CN3CN(CN(C3)C1)C2,96.7% (inactive),112% (inactive),89.4% (inactive),90.1% (inactive),101% (inactive),96.7% (inactive),–,91.7% (inactive),98.8% (inactive),120% (inactive),–,96.8% (inactive),99.8% (inactive),99.5% (inactive),92.5% (inactive),95.2% (inactive),137% (inactive),97.1% (inactive),97.5% (inactive),87.9% (inactive)
NC(=O)c1cc([N+](=O)[O-])c(Cl)c([N+](=O)[O-])c1,45.5% (inactive),-7.93% (active),98.6% (inactive),107% (inactive),69.4% (inactive),62.2% (inactive),–,100% (inactive),118% (inactive),154% (inactive),98.3% (inactive),100% (inactive),84.1% (inactive),92.7% (inactive),87.6% (inactive),–,20.1% (inactive),-32.4% (active),24.7% (inactive),–
CCOC(=O)c1[nH]cnc1/N=N/N(C)N,–,–,–,–,–,–,–,75.8% [100 µM] (inactive) and -1.61% [100 µM] (active),–,–,–,–,99.8% [100 µM] (inactive) and -100% [100 µM] (active),–,–,–,–,–,–,–
O=C1C=Cc2ccccc2C1=O,46.9% (inactive),112% (inactive),–,72.7% (inactive),74.2% (inactive),72.9% (inactive),31.3% (inactive),100% (inactive),53.2% (inactive),55.3% (inactive),82.6% (inactive),92.1% (inactive),87.9% (inactive),46.5% (inactive),86.2% (inactive),91.3% (inactive),87.3% (inactive),74.1% (inactive),90% (inactive),50.3% (inactive)

# From PubChem BioAssay (NCI)
